# This is a sample that favours compounds with a hit; in the whole collection about 9.4% have one here.
# SARS PLpro yeast: inhibitors of SARS-CoV papain-like protease in yeast. S. cerevisiae expressing SARS-CoV PLpro, growth rescue. Potency, µM (series often up to 32.9 µM), for the others: at the top dose activity, positive = growth rescue, usual class: activators. 330,000 tested, 0.19% active; calls by dose curve; further: 0% is about no effect; nearly all actives have a fitted effect of over 55% in size
# Pf growth 96h: P. falciparum growth inhibition at 96 hour, primary screen for plastid delayed-death inhibitors; Potency, µM (titrated, usually from 28.7 µM), for the others: at the highest dose activity change, negative = inhibition, most hits filed as inhibitors; P. falciparum luciferase reporter growth, 96 h; AID 504834; 320,000 tested, 6.9% active; further: on the % scale 0 is the no-effect control and ±100 the full control effect
#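 Cell-based qHTS: luciferase-tagged P. falciparum in erythrocytes (2% hematocrit, 0.05% parasitemia final) incubated with compounds for 96 hours, 37 C, 5% CO2; luciferase detection reagent then added and luminescence measured.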
# Pf growth 48h: inhibits P. falciparum growth in the first generation, 48 h | P. falciparum luciferase growth in erythrocytes, 48 h | Potency, µM (series often up to 28.7 µM), for the others: at the highest dose activity change, negative = inhibition, hits mostly inhibitors | 310,000 tested, 5.9% active; further: on the % scale 0 is the no-effect control and ±100 the full control effect
#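 Erythrocytes infected with P. falciparum carrying an integrated firefly luciferase reporter (2% hematocrit, 0.1% parasitemia final) were exposed to compounds in RPMI 1640 with 0.5% Albumax at 37 C, 5% CO2. Growth inhibition was scored as reduced luminescence.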
# AMA1-RON2 inh: disrupts binding of P. falciparum AMA1 to RON2. AID 720542. 360,000 tested, 0.2% active. Potency, µM (series often up to 58.2 µM), without a hit: top-dose activity change, negative = inhibition, usual class: inhibitors. AlphaScreen AMA1-biotinylated RON2 peptide binding;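 further: 0% = vehicle wells and -100% = peptide control; nearly all actives have a fitted effect of over 45% in size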
#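 AMA1 (3D7) with his tag at 25 nM final met compounds first, then biotinylated RON2 peptide at 25 nM; detection used donor plus acceptor beads, 10 µg/mL apiece, read by AlphaScreen after 30 min at room temperature.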
# * hit, by the source's call; ? = inconclusive; · = no result shown; [ ] = dose if it differs, or a comment. Unless noted, the call rests on the fitted dose curve; in most records, active means well fitted curve in the direction sought with a large enough effect; inconclusive means small, poorly fitted or top-dose-only effect, or another doubt; inactive means no such curve, though single readings can be large; an effect the other way counts as inactive or inconclusive. Potency means the concentration at half of the fitted maximal effect.
SMILES,SARS PLpro yeast,Pf growth 96h,Pf growth 48h,AMA1-RON2 inh
C=CCNc1ncnc2c1ncn2[C@H]1CN(CCOC)C[C@@H](CO)O1,·,·,·,-5%
CCOC(=O)Cc1csc(NC(=O)CSc2nnc(C(C)C)n2C)n1,2%,-12%,1%,84%
Cc1nc(C)c(-c2ccc(SCC(=O)Nc3cccc(Cl)c3)nn2)s1,2%,13µM*,-7%,-2%
Cc1ccc(Cl)cc1C1=CC(=O)C[C@H](c2ccc(F)cc2)C1,-1%,?,-23%,3%
c1ccc(C2(Cn3ccc4ccccc43)OCCO2)cc1,-12%,?,13µM*,8%
CCc1ccc(NC(=O)C2CCN(S(=O)(=O)c3ccc4c(c3)NC(=O)C(C)S4)CC2)cc1 (stereo unspecified),-4%,?,?,-3%
CCCCCCCCOC(=O)CCc1c(C)[nH]c(=S)[nH]c1=O,1%,38%,?,25%
CCn1c(CNC(=O)c2cc(OC)c(OC)c(OC)c2)cc2ccccc21,-5%,?,9.3µM*,-6%
O=C(NCC(=O)N1CCCC(C(F)(F)F)C1)c1ccc(Oc2ccccc2)cc1 (stereo unspecified),-5%,?,-4%,-3%
CCOC(=O)c1cc(CC)sc1NC(=O)COC(=O)c1cc[n+]([O-])cc1,-1%,39%,4%,19%
Cc1csc2nc(CSc3ccc(Cl)cc3)cn12,-15%,3.7µM*,120%,-20%
CCCc1cc(NCc2ccccn2)n2nc(C)c(-c3ccccc3)c2n1,-4%,13µM*,2.6µM*,96%
CN1C[C@@H]2C(c3ccccc3)C3(c4ccc(C#N)cc4)CC2(C3)[C@H]1c1ccccc1 (stereo partly specified),-2%,10µM*,10µM*,-7%
O=C(N/N=C/c1ccc([N+](=O)[O-])s1)c1ccncc1,-4%,1.5µM*,4.7µM*,43%
Oc1cc(NCCc2cccnc2)cc2cccnc12,2%,8.3µM*,12µM*,·
Cc1ccc(CSc2ncnc3c2cnn3Cc2ccccc2)cc1,-17%,·,-2%,11%
CN(C)c1ccc(N=Nc2ccccc2C(=O)OCC(=O)Nc2ccccc2C(F)(F)F)cc1,-6%,9.3µM*,?,14µM*
CCCC(c1nnnn1C(C)(C)CC)N(CCCO)Cc1cc2cc(C)cc(C)c2[nH]c1=O (stereo unspecified),-4%,?,?,-2%
CC1Cc2ccccc2N1C(=O)CSc1nc(-c2ccccc2)cs1 (stereo unspecified),-1%,10µM*,?,5%
CC(=O)Oc1cccc2c1C(=O)C1CC=CC(OC(C)=O)C1C2=O (stereo unspecified),·,·,·,32µM*
Cc1cc(C)c(S(=O)(=O)c2ccccc2)c(OC(=O)c2ccc(Cl)cc2Cl)n1,-5%,?,·,-1%
COc1ccc(C(=O)N2CCCC2)cc1S(=O)(=O)N1CCOCC1,·,18%,27%,0%
COc1ccccc1NC(=O)C1CCCN(S(=O)(=O)c2cccc3nsnc23)C1 (stereo unspecified),-5%,3.3µM*,·,0%
CC(C)[C@H]1CN=C2N(CCNC(=O)CCC3CCCCC3)[C@H](Cc3ccc(O)cc3)CN21,-3%,?,9.3µM*,-5%
CC(=O)c1c(C(C)=O)c(C)n(-c2nc(-c3ccc(C)c(C)c3)c(C)s2)c1C,-13%,-18%,12µM*,-10%
SMILES,SARS PLpro yeast,Pf growth 96h,Pf growth 48h,AMA1-RON2 inh
Cc1cccc(NC(=S)N(C)C2(c3ccccc3Cl)CCCCC2=O)c1 (stereo unspecified),-14%,·,?,-8%
CCc1nc(SCc2ccccc2C#N)n[nH]1,1%,9.3µM*,-12%,5%
O=S(=O)(Nc1nc(-c2ccccc2)cs1)c1cccc(C(F)(F)F)c1,-5%,0%,35%,14%
O=C(N/N=C/c1ccc(OCc2ccccc2)cc1)c1ccco1,-1%,3.7µM*,1.9µM*,10%
Cc1c(CN(C)Cc2cn(C)nc2-c2ccccc2F)[nH]c2ccccc12,1%,3.7µM*,-9%,-29%
CC(C)N1CCC(N2CCN(Cc3ccc(-c4ccc(Cl)cc4)o3)CC2CCO)CC1 (stereo unspecified),2%,?,2.3µM*,-6%
C1=Nc2c(Nc3ccccc3)ncnc2Oc2ccccc21,-9%,13µM*,29%,2%
CC(C)C[C@H]1CN(CCCC[C@H]2CNC(=O)C(=O)N2CC2CCCCC2)C(=O)C(=O)N1CCC1CCCCC1,·,·,·,3%
CCC(Oc1ccccc1F)C(=O)NCCCn1ccnc1 (stereo unspecified),4%,24%,3%,2%
Cc1nc2c3ccccc3n(CC#N)c(=O)n2n1,-5%,13%,·,6%
O=C(CCc1ccccc1Cl)Nc1cccc(S(=O)(=O)N2CCCC2)c1,6%,?,?,3%
Cc1ccc2oc(C(=O)NCC(c3ccco3)N3CCCC3)c(C)c2c1 (stereo unspecified),14%,?,-14%,0%
COc1ccc(-n2cc(CNCc3cccnc3)c(-c3cccc(F)c3)n2)cc1,-3%,?,13µM*,-20%
COc1ccc(-n2c(Cc3cc(=O)[nH]c(=O)[nH]3)nnc2SCC(=O)NC2CCCC2)cc1,2%,3%,·,15%
Cc1ccccc1CN1CCC(n2nccc2NC(=O)CCOc2ccccc2)CC1,8%,4.1µM*,?,-10%
Cc1ccc(S(=O)(=O)N(C)c2ccc3sc(C)nc3c2)cc1,-2%,31%,21%,-2%
CC(C)(C)c1cc(Br)c(O)c(N=Nc2ccc(S(=O)(=O)N3CCOCC3)cc2)c1,-1%,10µM*,12µM*,-19%
COc1cccc(O)c1CN1CCCC(C(=O)c2ccccc2SC)C1 (stereo unspecified),0%,0%,?,-5%
Cn1c(N)c(C(=O)CSc2nnc(-c3ccccc3F)n2N)c(=O)n(C)c1=O,1%,10µM*,?,9%
CC(=O)Nc1nc2cc(C(N)=O)ccc2s1,-4%,?,8%,-1%
COc1ccc(C[C@H]2CN3C(=NC[C@@H]3C(C)C)N2CCNC(=O)CCC2CCCCC2)cc1,1%,4.7µM*,?,-6%
C=CCc1ccc(OCCCCNC(C)CC)c(OC)c1 (stereo unspecified),-6%,118%,-13%,-30%
CN(C)S(=O)(=O)c1cccc(NC(=O)CSc2nc3ccccc3n2-c2ccccc2)c1,-13%,?,?,-6%
CCCC(CCC(=O)NC1CCCCC1)C(=O)O (stereo unspecified),2%,9%,-10%,2%
Cc1sc2nc(CSCC(=O)Nc3ccc(Cl)cc3F)[nH]c(=O)c2c1C,6%,15%,-5%,-3%
COC(=O)C1=CN(Cc2ccccc2)C=C(C(=O)OC)C1c1ccc(O)c(OC)c1,4%,240%,13µM*,8%
CCOCCCn1c(C)nc2c(c1=O)c1nc3ccccc3nc1n2-c1ccc(C)cc1,-1%,?,0%,17%

# Screens deposited in PubChem BioAssay by National Center for Advancing Translational Sciences (NCATS).
